Bioassay records (PubChem BioAssay)
RORgamma inh: ROR gamma (mouse) transcription inhibition. P51450. Drosophila S2 Gal4-RORgamma UAS-luciferase reporter, 20 h. Potency, µM (doses to about 53.6 µM), without a hit: top-dose activity change, negative = inhibition, hits mostly inhibitors. 5.4% of 310,000 active. AID 2551; further: nearly all actives have a fitted effect of over 60% in size
Target sequence (P51450 whole entry, looked up, the tested form may be a part): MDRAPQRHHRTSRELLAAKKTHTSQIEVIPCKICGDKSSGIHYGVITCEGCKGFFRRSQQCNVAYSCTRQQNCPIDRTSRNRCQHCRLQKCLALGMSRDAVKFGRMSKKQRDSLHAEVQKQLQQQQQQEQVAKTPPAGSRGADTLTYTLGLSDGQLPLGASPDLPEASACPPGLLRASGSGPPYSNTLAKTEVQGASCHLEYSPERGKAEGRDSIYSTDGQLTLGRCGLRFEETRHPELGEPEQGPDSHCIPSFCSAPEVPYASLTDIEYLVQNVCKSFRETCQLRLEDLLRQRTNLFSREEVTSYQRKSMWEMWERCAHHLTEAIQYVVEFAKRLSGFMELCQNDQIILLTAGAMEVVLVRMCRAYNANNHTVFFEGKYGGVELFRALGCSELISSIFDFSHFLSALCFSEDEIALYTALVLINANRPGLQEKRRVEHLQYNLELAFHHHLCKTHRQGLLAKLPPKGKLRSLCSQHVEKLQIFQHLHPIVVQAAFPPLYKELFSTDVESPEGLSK
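Drosophila Schneider cells stably carrying a metallothionein-driven Gal4 DBD–ROR gamma fusion and a UAS-Photinus luciferase reporter were exposed to compound for 1 hr, then induced with copper sulfate (700 uM final) for 20 hr at ambient temperature before luminescence reading.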
ALOX12 inh: ALOX12 (human) lipoxygenase inhibition; Potency, µM (doses to about 108 µM), for inactives: at the highest dose activity change, negative = inhibition, hits mostly inhibitors; purified 12hLO, xylenol orange hydroperoxide absorbance; P18054; 1.1% of 580,000 active
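Hydroperoxide product was detected by ferrous iron/xylenol orange as the 573 to 405 nm absorbance ratio. Arachidonic acid at 40 uM (final) was turned over for 30 min at room temperature by 150 nM human 12hLO, pH 7.0 Hepes buffer, after 15 min compound preincubation.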
TDP1 cell CPT: growth inhibition of DT40 Tdp1-/-;hTDP1 cells with camptothecin (screen for TDP1 inhibitors) | chicken DT40 Tdp1-/-;hTDP1 cells + 20 nM CPT, ATP luminescence, 48 h | Potency, µM (titrated, usually from 46.2 µM), for the others: at the top dose activity change, negative = growth inhibition, hits mostly inhibitors | 12% of 420,000 active | AID 686979; further: nearly all actives have a fitted effect of over 55% in size
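Chicken DT40 Tdp1-/- cells stably complemented with human TDP1 were seeded at 400 cells/well in medium containing 20 nM camptothecin, exposed to pin-transferred compounds, and grown at 37 °C for at least 48 hr. Viability was read as ATP luminescence.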
TDP1 cell noCPT: qHTS for Inhibitors of human tyrosyl-DNA phosphodiesterase 1 (TDP1): qHTS in cells in absence of CPT. 15% of 420,000 active. Potency, µM (doses to about 46.2 µM), without a hit: top-dose activity change, negative = growth inhibition, most hits filed as inhibitors. AID 686978, 2013. DT40 Tdp1-/- hTDP1 cells, no CPT, ATP luminescence, 48 h; further: nearly all actives have a fitted effect of over 55% in size
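Chicken DT40 Tdp1-/- cells complemented with human TDP1, screened without camptothecin (DMSO vehicle only), 400 cells/well. Compounds pin-transferred, cells incubated at 37 °C for at least 48 hr. Growth read as ATP-dependent luminescence (CellTiter-Glo, 30 min at RT).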
ELG1 DNA repair: blocks ELG1-dependent DNA repair in HEK293T cells; HEK293T ELG1-luciferase reporter, luminescence, 16 h; DNA damage induced by 5-fluorouridine; Potency, µM (titrated, usually from 46.1 µM), for inactives: top-dose activity change, negative = inhibition, hits mostly inhibitors; 2.3% of 330,000 active; AID 504467; further: nearly all actives have a fitted effect of over 55% in size
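Quantitative HTS, concentration-response format. 2,000 cells/well co-treated with 5-fluorouridine and compound, 16 hr in 5% CO2 at 37 °C; ONE-Glo luminescence read after 30 min.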
VP16 counter: counter-screen for ROR gamma inhibitors: Gal4-VP16 reporter | Drosophila S2 Gal4-VP16 UAS-luciferase, luminescence, 20 h | Potency, µM (series often up to 53.6 µM), inactives show at the highest dose activity, negative = inhibition, usual class: inhibitors | 3.5% of 310,000 active | AID 2546;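 further: Gal4-VP16 expression switched on by copper sulfate through the metallothionein promoter; nearly all actives have a fitted effect of over 50% in size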
An asterisk follows results filed as active; ? = inconclusive; / = no result given; [ ] = remark or other dose. Shown are actives, neighbours in structure and some others; about 15% of the full set was active somewhere. The call rests on the fitted dose curve; in most records, active means well fitted curve in the direction sought with a large enough effect; inconclusive means small, poorly fitted or top-dose-only effect, or another doubt; inactive means no such curve, though single readings can be large; an effect the other way counts as inactive or inconclusive. On the % scale 0 is the no-effect control and ±100 the full control effect; potency means the concentration at half of the fitted maximal effect.

SMILES	RORgamma inh	ALOX12 inh	TDP1 cell CPT	TDP1 cell noCPT	ELG1 DNA repair	VP16 counter
CN(CC1CCCO1)S(=O)(=O)c1ccc(C(=O)Nc2nnc(-c3ccccc3)o2)cc1 (stereo not drawn)	0.63µM*	-1%	18µM*	8.2µM*	?	0.56µM*
CCCCCc1ccc(-c2cn(CC3CCCCC3)nn2)cc1	-18%	8%	?	8.9µM*	-6%	12%
COc1ccc(CCNc2cc(C)nc(N)n2)cc1OC	2%	0%	?	?	0%	1%
CCc1nc2ccccc2n1Cc1ccccc1OC	7.1µM*	0%	?	?	0%	?
CC(Cc1ccccc1)NC(=O)/C=C/c1ccc([N+](=O)[O-])cc1 (stereo not drawn)	22%	8%	26µM*	18µM*	-18%	3%
C[C@H](CO)N1C[C@H](C)[C@@H](CN(C)Cc2ccc(C(=O)O)cc2)Oc2c(NS(=O)(=O)c3ccccc3)cccc2C1=O	/	-17%	2%	-11%	?	/
COc1ccc(CCNc2oc(COc3ccc(Br)cc3)nc2C#N)cc1OC	8%	372%	18µM*	21µM*	21µM*	-28%
O=C(N1CCCCC1)C1(S(=O)(=O)c2ccccc2)CC=CC1	-17%	2%	21µM*	8.2µM*	22%	?
COc1cccc2cc(C(=O)Nc3ccccc3OC(F)F)c(=O)oc12	/	-19%	/	/	/	/
COCCOC1CCOC2(CCN(C(=O)c3ccco3)CC2)C1 (stereo not drawn)	/	23%	/	/	/	/
CNC(=O)[C@@H]1C[C@H](n2cc(CNC(=O)Nc3cccc(Cl)c3C)nn2)CN1	/	4%	/	/	/	/
COc1ccc(CCNc2oc(Cc3cccc4ccccc34)nc2C#N)cc1OC	-26%	-23%	?	?	16µM*	-9%
CCOC(=O)c1[nH]c2c(c1CCC1CCCCC1)C(=O)CC(c1ccccc1)C2 (stereo not drawn)	/	-12%	/	/	/	/
COc1cccc(NS(=O)(=O)c2ccc3c(c2)CC(=O)N3)c1	/	1%	-5%	-7%	9%	/
Cn1c(=O)[nH]c(=O)c2c1nc(SCc1ccc(F)cc1)n2CCCc1ccccc1	/	-17%	/	/	/	/
CCC1=C(C(=O)OC)C(c2ccc(OC)cc2OC)N2C(CC(=O)N3CCOCC3)=CSC2=N1 (stereo not drawn)	/	4%	/	/	/	/
CC1(CCCCN2CCOCC2)COc2ccc(C(=O)NCc3ccccc3)cc2N1 (stereo not drawn)	/	-2%[176 µM]	/	/	/	/
COC(=O)[C@@]12C[C@@H](CC(=O)N3CCSCC3)C(=O)N(Cc3ccc4c(c3)OCO4)C1=CCC(C)(C)C2	/	-1%	?	15µM*	/	/
CCOc1ccc(S(=O)(=O)N(C)c2ccc(OCC(=O)NCCc3ccc(OC)cc3)cc2)cc1	-22%	0%	21µM*	23µM*	?	-5%
Cc1ccc2nc(Nc3nc(C(C)C)cc(=O)[nH]3)nc(C)c2c1	/	12%	/	/	/	/
O=C(CN1CCC(NC(=O)c2ccco2)CC1)Nc1ccccc1C(F)(F)F	11%	-6%	-28%	?	9%	-17%
Cn1c(=O)c2c(nc(NCCCn3ccnc3)n2Cc2ccc(F)cc2)n(C)c1=O	/	5%	/	/	/	/
O=C(Cc1ccccc1)NCC1CN(C(=O)C2CCOCC2)CC12CN(c1ccccc1)C2 (stereo not drawn)	/	59%	/	/	/	/
CCc1cccc2c(C(=O)CCl)c[nH]c12	?	-14%	15µM*	21µM*	0%	14µM*
CCCCCOc1ccc(/C=C/c2c([N+](=O)[O-])c(=O)n(C)c(=O)n2C)cc1	7%	-1%	18µM*	21µM*	?	2%
SMILES	RORgamma inh	ALOX12 inh	TDP1 cell CPT	TDP1 cell noCPT	ELG1 DNA repair	VP16 counter
CC1=C(C(=O)N2CCOCC2)CC(CC(=O)NCC2CCCCC2)C(=O)N1Cc1ccc(C(C)(C)C)cc1 (stereo not drawn)	/	-5%	18µM*	?	/	/
CCc1nnc(NC(=O)C2Cc3ccccc3CN2S(=O)(=O)CC)s1 (stereo not drawn)	-21%	1%	-4%	16%	3%	4%
CC(/C=C/c1ccccc1)=N\NC(=O)c1cc(C)nc2ccccc12	14µM*	0%	?	?	1%	?
CC1=C[C@@H](CNCc2cccnc2)[C@H](C(C)C)C[C@H]1Cc1nnc(-c2ccc([N+](=O)[O-])cc2)o1	/	17%	/	/	/	/
COc1ccc(/C=C/C(=O)Nc2ccc(-n3nncc3-c3ccccc3)cc2)cc1OC	?	9%	21µM*	8.2µM*	15µM*	-2%
CCc1nnc(NC(=O)CSc2nnc(COc3ccccc3C)o2)s1	11µM*	-22%	-19%	-26%	18%	?
O=C1CNC(=S)N1Cc1cccc(Cl)c1	-23%	6%	0%	-19%	12%	-1%
